Measurements from PubChem BioAssay (NCI).
The panel holds about 83,000 compounds, 20% with a hit somewhere; the sample as a whole holds those more often.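 The test compound was applied at a single concentration to cells in 96-well plates for 48 hours, and percent growth was recorded.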 Values without a mark were called inactive. The source made the active and inactive calls. Rule for the calls: active = growth percent below 10; inactive = the rest.

Experiments:
Assay in all cases: NCI-60 one-dose screen, 48 h (100 = growth as untreated, 0 = no growth, -100 = all killed)
Conditions in all cases: 10 µM unless noted
NCI-H23 lung = tested on: NCI-H23 lung
NCI-H322M lung = tested on: NCI-H322M lung
HOP-62 NSCLC = tested on: HOP-62 NSCLC
NCI-H460 lung = tested on: NCI-H460 lung
HOP-92 NSCLC = tested on: HOP-92 NSCLC
NCI-H522 lung = tested on: NCI-H522 lung
A549/ATCC NSCLC = tested on: A549/ATCC NSCLC
786-0 renal = tested on: 786-0 renal
COLO 205 colon = tested on: COLO 205 colon
DU-145 prostate = tested on: DU-145 prostate

| SMILES | growth (NCI-H23 lung) | growth (NCI-H322M lung) | growth (HOP-62 NSCLC) | growth (NCI-H460 lung) | growth (HOP-92 NSCLC) | growth (NCI-H522 lung) | growth (A549/ATCC NSCLC) | growth (786-0 renal) | growth (COLO 205 colon) | growth (DU-145 prostate) |
| --- | --- | --- | --- | --- | --- | --- | --- | --- | --- | --- |
| O=c1cc(-c2ccccc2)oc2cc(OCc3cn(Cc4ccc(F)cc4)nn3)cc(OCc3cn(Cc4ccc(F)cc4)nn3)c12 | 29.2% | 43.5% | 12.4% | 2.98% (active) | -18% (active) | 17.6% | 23.2% | 1.13% (active) | 68.4% | 40% |
| COc1cc(/C=C2\CN(S(=O)(=O)c3ccccc3)C/C(=C\c3cc(CN4CCCC4)c(O)c(OC)c3)C2=O)cc(CN2CCCC2)c1O | -57.8% (active) | 21.4% | -4.65% (active) | -30.7% (active) | -11.3% (active) | -26.3% (active) | 19.9% | 4.02% (active) | -30.4% (active) | -16.7% (active) |
| O=C(CSc1nc2ccccc2c(=O)n1-c1ccccc1)Nc1ccc(C(=O)/C=C/c2ccc(Cl)cc2)cc1 | 93.4% | 101% | 107% | 100% | 97.1% | 85.3% | 97% | 102% | 108% | 109% |
| COc1c(B(O)O)cccc1-c1nc2ccc3[nH]ncc3c2c2c1C1CCC2C1 (stereo not given) | 85.1% | 84.2% | 65.7% | 51% | 108% | 59.5% | 26.6% | 52.6% | 50.4% | 72.3% |
| CCOC(=O)c1cc2c(n1Cc1ccccc1OC)-c1oncc1CCC2 | 45.3% | 86% | 45.3% | 18.4% | 57% | 19.2% | 36.6% | 49.6% | 2.53% (active) | 33.2% |
| CCCCC1COc2cccc3c2N1C=C/C3=C\C(=O)N(C)c1ccccc1 (stereo not given) | 26.6% | 89.2% | 78.2% | 64% | 48.4% | 55.6% | 71.6% | 79.3% | 72.9% | 82.9% |
| O=C(Nc1nc2c(s1)CCc1c-2c(Br)n(Cc2ccccc2)c1Br)c1ccccc1 | 79.9% | 58.9% | 32.8% | 40.8% | 31.2% | 61.9% | 67.2% | 56.7% | 72.7% | 74.5% |
| Nc1ccccc1-c1ccc(-c2ccc(Cl)cc2)c2c1[nH]c1ccccc12 | 77% | 64% | 79.5% | 88.6% | 7.99% (active) | 73.5% | 67.9% | 76.5% | 78.5% | 75.9% |
| O=C(Nc1ccc(F)cc1F)c1cc(Cl)ccc1O | 5.18% (active) | 5.61% (active) | 3.07% (active) | 7.22% (active) | -20.5% (active) | -28.2% (active) | 6.37% (active) | 2.83% (active) | 9.45% (active) | 18% |
| O=C(CCN1C(=O)c2ccccc2C1=O)Nc1ccc(Cl)cc1 | 66.4% | 82.2% | 54.8% | 44.1% | 64.3% | 66.3% | 79.2% | 65.8% | 118% | 67.2% |
| CCOC(=O)C1=C(C)N=c2s/c(=C\c3cc(Cl)ccc3O)c(=O)n2C1c1ccc(OC)cc1 (stereo not given) | 88.1% | 104% | 110% | 91.6% | 69.2% | 81% | 94.9% | 94.6% | 101% | 107% |
| COc1ccc(Cn2cc(Cn3cc(C=C4C(=O)NC(=O)NC4=O)c4ccccc43)nn2)cc1 | 62.7% | 90.1% | 92.4% | 48% | 84.5% | 89.9% | 112% | 96.7% | 108% | 92.1% |
| COC(=O)/C(CCC=C(C)C)=C1\[C@@H](OC(C)=O)C[C@@]2(C)[C@H]1C[C@@H](O)[C@H]1[C@@]3(C)CC[C@H](NCCO)[C@@H](C)[C@@H]3CC[C@@]12C | 97.7% | 101% | 106% | 105% | 93.6% | 99.9% | 109% | 98.7% | 103% | 104% |
| O=C(Nc1ccc(F)cc1F)c1cc(I)ccc1O | 8.86% (active) | 8.13% (active) | 2.05% (active) | 6.03% (active) | -20% (active) | -12.4% (active) | 6.86% (active) | 12.3% | 77.8% | 19.1% |
| Cn1c(C(=O)c2cccc3ccccc23)nc2ccccc21 | 19.4% | -2.65% (active) | 18.6% | 3.61% (active) | 34% | -4.82% (active) | 3.42% (active) | 5.77% (active) | 12.9% | 18.3% |
| CCOc1cccc(/C=N\Nc2nc(=O)cc(C(=O)OC)s2)c1O | 85.7% | 54.2% | 85.6% | 44% | 60.1% | 79.3% | 63.1% | 83.9% | 91.6% | 103% |
| C=C[C@@H]1CCC/C=C/[C@@H]2C[C@H](O)C[C@H]2[C@H](O)/C=C/C(=O)O1 | 5.64% (active) | 38.3% | 19.2% | 13.5% | 25.5% | -24.5% (active) | 22.6% | -12.9% (active) | -78.4% (active) | 21.1% |
| CCCc1c(C)c2sc(=O)[nH]c2[nH]c1=O | 104% | 111% | 107% | 107% | 104% | 96% | 103% | 109% | 113% | 114% |
| O=c1oc2ccc(F)cc2c(=O)n1-c1ccc(I)cc1F | 2.97% (active) | 8.02% (active) | -3.36% (active) | 3.08% (active) | -17.6% (active) | -15.8% (active) | 5.88% (active) | 0.0953% (active) | 53.9% | 14.8% |
| C=CCN1C(=O)/C(=c2\sc3n(c2=O)NC2C(N=3)N(CC)C(=O)N2CC)c2ccccc21 (stereo not given) | 43.7% | 57% | 62.7% | 15% | 108% | 25.9% | 42.5% | 57.5% | 11.1% | 26% |

| SMILES | growth (NCI-H23 lung) | growth (NCI-H322M lung) | growth (HOP-62 NSCLC) | growth (NCI-H460 lung) | growth (HOP-92 NSCLC) | growth (NCI-H522 lung) | growth (A549/ATCC NSCLC) | growth (786-0 renal) | growth (COLO 205 colon) | growth (DU-145 prostate) |
| --- | --- | --- | --- | --- | --- | --- | --- | --- | --- | --- |
| Cc1nc(Nc2cn[nH]c2C(=O)Nc2ccc(CN3CCN(C)CC3)cc2)c2ccsc2n1 | 95.5% | 88.1% | 107% | 109% | 90.6% | 72% | 66.9% | 65.1% | 94.1% | 102% |
| CCCN1C(=O)N(CCC)C2C1NN=c1s/c(=C3\C(=O)N(C(C)C)c4ccccc43)c(=O)n12 (stereo not given) | 76% | 78% | 41.9% | 35.3% | 27.1% | 22.4% | 43.9% | -6.03% (active) | 43.8% | 53.5% |
| O=C(c1nc2ccccc2[nH]1)C1[C@@H](c2cccc(O)c2)C2CC3CCCCC3N2[C@@]12C(=O)Nc1cc(Cl)ccc12 (stereo not given in full) | 48.6% | 61.6% | 60.3% | 13.1% | 55% | 51.9% | 27.2% | 35.2% | 63.5% | 43.7% |
| CC1=C(C(=O)OCC2CCN(C(=O)OC(C)(C)C)CC2)[C@H](c2cccc(Br)c2)C2=C(CC(C)(C)CC2=O)N1 | 48.4% | 57.2% | 55.7% | 8.59% (active) | 61.7% | 19.8% | 17.3% | 44.1% | 27.4% | 38.3% |
| CCCCCCCCCCOC(=O)c1ccccc1C(=O)OCCCC | 107% | 108% | 107% | 120% | 91.3% | 91.2% | 111% | 106% | 117% | 114% |
| O=C(CCc1nnc2sc(Cc3ccccc3Cl)nn12)c1nc2ncccc2[nH]1 | 89.9% | 93.5% | 92.3% | 97.8% | 78.4% | 81.5% | 104% | 105% | 109% | 101% |
| O=C(O)CCC(=O)c1ccc(C2CCCCCC2)cc1 | 97.9% | 97.5% | 98.8% | 107% | 99.7% | 87.5% | 99.6% | 95.8% | 104% | 108% |
| COc1ccc(Cn2cc(Cn3c(=O)c(-c4nc5ccccc5[nH]4)cc4ccccc43)nn2)c(OC)c1OC | 4.71% (active) | 18% | 9.29% (active) | 1.94% (active) | -2.19% (active) | -1.1% (active) | 9.33% (active) | -50.1% (active) | 13.5% | -59.6% (active) |
| O=C1/C(=C/c2ccc(O)cc2)COc2ccc(O)c(O)c21 | 35.9% | 79% | 51.5% | 8.73% (active) | 52.7% | -47.7% (active) | 34.5% | 25.4% | 91.8% | 17% |
| COc1cc2c(cc1OC)C(=O)C(CC1CCN(C(=O)Nc3ccc(C)cc3)CC1)C2 (stereo not given) | 100% | 95.7% | 99.1% | 97.3% | 62.5% | 87.8% | 108% | 101% | 110% | 104% |
| COc1cc(NC(=O)CCSc2nc3ccccc3c(=O)n2CCc2ccccn2)cc(OC)c1OC | 88.3% | 88.8% | 85.7% | 83.5% | 89.1% | 25% | 84% | 84.3% | 115% | 103% |
| COc1cc(-c2c3c(c(Br)n2Cc2ccccc2)-c2nc(N)sc2CC3)cc(OC)c1OC | 98.2% | 77.7% | 88.5% | 94% | 76.4% | 38.4% | 82.9% | 86% | 108% | 108% |
| O=C1/C(=C/c2ccc(O)cc2)COc2ccc(O)cc21 | 92.2% | 98.2% | 114% | 105% | 124% | 87.7% | 107% | 109% | 114% | 104% |
| O=C(CN1C(=O)/C(=C\c2ccc(Cl)cc2)SC1=S)Nc1ncc(Cc2ccc(Cl)cc2)s1 | 100% | 107% | 105% | 100% | 101% | 89.5% | 108% | 106% | 110% | 106% |
| NCCOc1ncccc1/C=C1\c2ccccc2-c2ccc(F)cc21 | -6.99% (active) | 48.4% | 11.1% | -33.3% (active) | 29.8% | 37.7% | -51.9% (active) | 6.26% (active) | -30.1% (active) | 7.83% (active) |
| COc1ccc(C2=Nn3c(NN)nnc3SC2)cc1 | 95.9% | 95.2% | 104% | 112% | 105% | 75.5% | 87.2% | 104% | 108% | 103% |
| COc1nc2c(c(=O)n1C)N=C1c3ccccc3C(=O)C1C(c1ccccc1)N2 (stereo not given) | 94.1% | 104% | 86.9% | 103% | 89.2% | 102% | 91.5% | 84.7% | 106% | 94.6% |
| CCN1CCN(C(=S)SCC(=O)Nc2nc3ccc(C)cc3s2)CC1 | 99.2% | 103% | 99.7% | 113% | 92.5% | 29.1% | 103% | 118% | 103% | 113% |
| CC(C)C[C@H](C(=O)N[C@@H](C)C(N)=O)N1CC=CCN(O)S1(=O)=O | 110% [5 µM] | 135% [5 µM] | 102% [5 µM] | 112% [5 µM] | 116% [5 µM] | 91.7% [5 µM] | 102% [5 µM] | 105% [5 µM] | 105% [5 µM] | 128% [5 µM] |
| CN1CCN(c2nc(Nc3ccc(O)cc3)nc3ccccc23)CC1 | 74.8% | 68% | 74.5% | 13.9% | 89.6% | 37.5% | 42.5% | 64.2% | 44.1% | 63% |
